Source: PubChem
IL-1B inflam inh: qHTS for Inhibitors of Inflammasome Signaling: IL-1-beta AlphaLISA Primary Screen | THP-1 LPS/ATP IL-1B secretion, AlphaLISA, 16 h; hits give low values | AID 743279, 2014 | activity change, % at 57.5 µM | 360,000 compounds, 4.7% hits; in the data active means activity change below about -50%; inconclusive means mostly about -30% to -49%
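Secreted IL-1B measured by AlphaLISA bead assay after 16 h compound exposure of THP-1 cells; compounds (final up to 57.5 uM) added 1 h before LPS (250 ng/mL) and ATP (1.25 mM) stimulation; lower signal means less secretion.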
HT1080NT lethal: qHTS for induction of synthetic lethality in tumor cells producing 2HG: qHTS for the HT-1080-NT fibrosarcoma cell line | HT-1080-NT fibrosarcoma viability, CellTiter-Glo ATP luminescence, 48 h | Potency, µM (titrated, usually from 46.1 µM), inactives show at the highest dose activity, negative = less viability, actives largely listed as cytotoxic | 360,000 compounds, 1.6% hits;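 further: NT is the 2HG producing partner of a matched IDH1 knockdown line; potency means the concentration at half of the fitted maximal effect; 0% = DMSO-treated cells and -100% = media-only wells without cells; nearly all actives have a fitted effect of over 55% in size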
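HT-1080-NT; 750 cells/well; 5% FBS RPMI; 48 h compound, 37 degrees C; CellTiter-Glo luminescence; curve fitting and curve-class assignment.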
HT1080 IDH1KD tx: qHTS for induction of synthetic lethality in tumor cells producing 2HG: qHTS for the HT-1080-IDH1KD cell line | Potency, µM (top dose mostly 46.1 µM), for the others: at the highest dose activity, negative = toxicity, actives largely listed as cytotoxic | HT-1080 IDH1 knockdown viability, ATP luminescence, 48 h | 360,000 compounds, 2% hits;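 further: potency means the concentration at half of the fitted maximal effect; 0% = DMSO wells and -100% = cell-free medium wells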
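After a 2 h attachment period, IDH1KD HT-1080 cells took pin-transferred compound for 48 h at 37 °C; ATP-based luminescence after 10 min room-temperature reagent incubation reported viability.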
DT40 TDP1 CPT: qHTS for Inhibitors of human tyrosyl-DNA phosphodiesterase 1 (TDP1): qHTS in cells in presence of CPT. chicken DT40 Tdp1-/-;hTDP1 cells + 20 nM CPT, ATP luminescence, 48 h. 420,000 compounds, 12% hits. Potency, µM (top dose mostly 46.2 µM), for inactives: at the highest dose activity change, negative = growth inhibition, usual class: inhibitors; further: potency means the concentration at half of the fitted maximal effect; nearly all actives have a fitted effect of over 55% in size
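Cell growth measured by CellTiter-Glo luminescence after a minimum 48 h, 37 C compound exposure with 20 nM CPT in Tdp1-knockout DT40 cells stably expressing hTDP1, seeded 400/well; qHTS titration format.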
DT40 TDP1 no CPT: qHTS for Inhibitors of human tyrosyl-DNA phosphodiesterase 1 (TDP1): qHTS in cells in absence of CPT; Potency, µM (highest dose often 46.2 µM), without a hit: top-dose activity change, negative = growth inhibition, most hits filed as inhibitors; DT40 Tdp1-/- hTDP1 cells, no CPT, ATP luminescence, 48 h; AID 686978, 2013; 420,000 compounds, 15% hits; further: potency means the concentration at half of the fitted maximal effect; nearly all actives have a fitted effect of over 55% in size
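Chicken DT40 Tdp1-/- cells stably complemented with human TDP1 were seeded at 400 cells/well with DMSO in place of 20 nM camptothecin. After compound pinning, cells grew at least 48 hr at 37 °C; viability read by CellTiter-Glo luminescence.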
Starred values were filed as active, the others as inactive; ? = inconclusive; nt = no result given; [ ] = another dose, or the depositor's remark. Hits are enriched below; roughly 19% of the tested compounds scored in any of these assays. Unless noted, the call rests on the fitted dose curve; in most records, active means well fitted curve in the direction sought with a large enough effect; inconclusive means small, poorly fitted or top-dose-only effect, or another doubt; inactive means no such curve, though single readings can be large; an effect the other way counts as inactive or inconclusive. Unless noted, on the % scale 0 is the no-effect control and ±100 the full control effect.

SMILES	IL-1B inflam inh	HT1080NT lethal	HT1080 IDH1KD tx	DT40 TDP1 CPT	DT40 TDP1 no CPT
COc1ccc(C(=O)Nc2nnc(S(=O)(=O)N3CCN(c4ccc(F)cc4)CC3)s2)cc1	nt	nt	nt	-10%	-19%
CCOc1ccccc1OCCCC(=O)NNC(=O)c1nn(C)c(=O)c2ccccc12	-3	-8%	9%	-2%	5%
COc1ccc(NC(=O)CCS(=O)(=O)c2ccc3c(c2)oc(=O)n3C)cc1	0	16%	0%	1%	17%
N#Cc1c(N)n(-c2cccc(Cl)c2)c2nc3ccccc3nc12	nt	nt	nt	-14%	-8%
CCCOc1ccc(F)cc1-c1cc(C(=O)NCc2ccccc2)[nH]n1	?	-4%	-2%	?	?
CC(C)Oc1ccc(/C=C/C(=O)NCC2COc3ccccc3O2)cc1 (configuration not stated)	-72*	-17%	-22%	8%	?
C=CCSc1nc2sc3c(c2c(=O)n1CC)CCc1ccccc1-3	-17	15%	13%	10µM*	?
O=C1CCCC/C=C\C[C@H](CC(=O)N(CCO)Cc2ccccc2)C(=O)N[C@@H](c2ccccc2)CO1	26	14%	15%	?	-22%
Cc1ccccc1N(C(=O)c1snc(C(N)=O)c1N)C(C(=O)NCC1CCCO1)c1ccc(F)cc1 (configuration not stated)	19	-13%	-6%	15µM*	10µM*
CC(=O)c1cccc(NC(=O)c2cc(-c3ccncc3)nc3ccccc23)c1	-7	-5%[9.24 µM]	-23%	?	18µM*
COc1ccc(-c2nc(CCl)cs2)cc1	0	-5%	1%	8.2µM*	5.8µM*
COCCCNC(=O)Cn1c(=O)n(Cc2ccc(F)cc2)c(=O)c2sccc21	13	-5%	-3%	12%	0%
COC(=O)c1ccc(OC)c(CN2C(=O)N(c3ccc(C(C)=O)cc3)S(=O)(=O)c3ccccc32)c1	nt	nt	nt	15µM*	16µM*
CCOC(=O)Cc1nc(-c2ccc(Cl)cc2)n[nH]1	-27	23%	9%	-2%	-20%
Cc1nnc(NC(=O)C2CC(=O)N(c3ccccc3)C2)s1 (configuration not stated)	-10	?	8%	-7%	-1%
COc1cc(-c2noc(C)c2C(=O)N[C@@H](CO)Cc2ccccc2)cc(OC)c1OC	17	5%	7%	?	?
COc1cc2sc3ccc(-c4ccc(N(C)C)nc4)cc3c(=O)c2cc1OC	21	11%	17%	5.8µM*	5.8µM*
CC(=O)Nc1ccccc1N(C)S(=O)(=O)c1ccc(C)cc1	24	-23%	?	23µM*	23µM*
COc1ccc(OC)c(NC(=O)c2cccc(N3C(=O)C4C5C=CC(C6CC56)C4C3=O)c2)c1 (configuration not stated)	-3	?	-5%	16µM*	12µM*
Cc1cc(C)c(S(=O)(=O)N2CCCC(C(=O)NC3CC3)C2)c(C)c1 (configuration not stated)	12	6%	3%	-23%	-30%
COc1ccc(S[C@@H](CCN2CC[C@H](C)CCC2=O)c2ccccc2)cc1	?	-24%	-9%	10µM*	15µM*
CC1CCN(S(=O)(=O)c2ccc(C(=O)NCc3cccnc3)cc2)CC1	16	0%	7%	-4%	-19%
Cn1c(=O)c(-c2ccc(F)cc2)nc2cncnc21	nt	nt	nt	5%	-9%
CCCCN1CC(N2CCN(Cc3ccccc3)CC2)CS1(=O)=O (configuration not stated)	33	-6%	-4%	?	?
CCC(=O)NC(c1ccc(OC)cc1)c1cc(Cl)c2cccnc2c1O (configuration not stated)	40	-26%	?	5.8µM*	6.5µM*
SMILES	IL-1B inflam inh	HT1080NT lethal	HT1080 IDH1KD tx	DT40 TDP1 CPT	DT40 TDP1 no CPT
C=C[C@@H]1c2c(F)cccc2N(S(=O)(=O)c2ccc(C)cc2)[C@H](c2ccc(OC(C)=O)cc2)C1(C#N)C#N	-7	?	?	?	21µM*
CSc1ccc(/C=C(\NC(=O)c2ccccc2)C(=O)NCCN2CCOCC2)cc1	0	10%	19%	2%	3%
Cc1ccc(C)c(N2CCN(C3=C(c4ccccc4)C(=O)c4ccccc43)CC2)c1	nt	nt	nt	7.3µM*	16µM*
CCN(CC)S(=O)(=O)c1ccc2oc(C(=O)N3CCOCC3)c(C)c2c1	0	2%	8%	-11%	?
C#CCNC(=O)C1=C[C@H](c2ccc(Br)cc2)C[C@H](OCCCCO)O1	-18	5%	2%	-29%	-19%
CCc1cc(-c2nnn(-c3cc(C(C)C)ccc3C)c2CC)ccc1-c1cn(CCc2c[nH]c3ccccc23)nn1	-6	-15%	?	23µM*	?
C=CCc1cccc(/C=N/NC(=O)CCC(=O)Nc2ccc(C)cc2)c1O	60	-30%	?	15µM*	10µM*
COc1ccc(OC)c(CCNC(=O)c2cnn(-c3ccccc3)c2C2CCN(C(=O)OC(C)(C)C)CC2)c1	nt	nt	nt	13µM*	23µM*
Cc1ccccc1Nc1nc(N)nc(CSc2nc3ccccc3c(=O)n2C)n1	-53*	-17%	-29%	9.2µM*	8.2µM*
Cc1ccc(Cl)cc1N1CCN(C(=O)c2ccc3c(c2)N(Cc2ccccc2)CCS3)CC1	nt	nt	nt	16µM*	23µM*
Clc1ccc(/C=C\c2nccc3c2[nH]c2ccccc23)cc1	48	21µM*	18µM*	?	?
CC(=O)Nc1ccc(-c2ccnc3c2CC(C(=O)NCc2cccc(Cl)c2)O3)cc1 (configuration not stated)	29	?	1.6µM*	3.7µM*	2.3µM*
C=C1CCN([C@H](C(=O)NCc2ccc(Cl)c(Cl)c2)C(C)C)S(=O)(=O)c2ccccc21	-6	-11%	1%	-18%	5%
O=c1[nH][nH]c2c1C(C1CCCCC1)OC(C1CCCCC1)C2 (configuration not stated)	-2	17%	0%	?	?
O=C(COC(=O)C1CC(=O)N(Cc2ccccc2)C1)Nc1ccccc1F (configuration not stated)	1	11%	-1%	5%	-2%
COc1ccc(S(=O)(=O)N(C)c2ccc(C(=O)N3CCCCC3)cc2)cc1OC	46	-11%	-6%	7.3µM*	21µM*
COC(=O)c1ccc(OCC(O)CN(CC(C)C)CC(C)C)cc1 (configuration not stated)	10	-8%	-10%	?	29µM*
